# Test results: the supplement of paper PMC8728848
# Shown is part of a subset that was picked to be rich in the strongest signals.
# Assays:
# Assay in all cases: glycan array binding signal (z-score within array); higher = stronger binding
# Conditions in all cases: glycan notation: IUPAC condensed, linker removed
# [1] = target: Gal(b1-4)GlcNAc(b1-3)Gal(b1-4)GlcNAc(b1-2)Man(a1-3)[Gal(b1-4)GlcNAc(b1-3)Gal(b1-4)GlcNAc(b1-2)Man(a1-6)]Man(b1-4)GlcNAc(b1-4)[Fuc(a1-6)]GlcNAc
# How it was run: (§1)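 Negative Z-scores can be read as non-binding. The Z-score is calculated within each array and then averaged across arrays of one protein sequence at different concentrations or buffers and across linkers. Arrays, 3228 in all, were curated from the Consortium for Functional Glycomics database and kept only where the protein sequence was available.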
# [2] = target: Gal(b1-4)GlcNAc(b1-3)Gal(b1-4)GlcNAc(b1-3)Gal(b1-4)GlcNAc(b1-2)[Gal(b1-4)GlcNAc(b1-3)Gal(b1-4)GlcNAc(b1-3)Gal(b1-4)GlcNAc(b1-6)]Man(a1-6)[Gal(b1-4)GlcNAc(b1-3)Gal(b1-4)GlcNAc(b1-3)Gal(b1-4)GlcNAc(b1-2)Man(a1-3)]Man(b1-4)GlcNAc(b1-4)[Fuc(a1-6)]GlcNAc
# How it was run: as §1
# [3] = target: Gal(b1-4)GlcNAc(b1-3)Gal(b1-4)GlcNAc(b1-3)Gal(b1-4)GlcNAc(b1-3)Gal(b1-4)GlcNAc(b1-2)Man(a1-3)[Gal(b1-4)GlcNAc(b1-3)Gal(b1-4)GlcNAc(b1-3)Gal(b1-4)GlcNAc(b1-3)Gal(b1-4)GlcNAc(b1-2)Man(a1-6)]Man(b1-4)GlcNAc(b1-4)GlcNAc
# How it was run: as §1
# [4] = target: Gal(b1-4)GlcNAc(b1-3)Gal(b1-4)GlcNAc(b1-3)Gal(b1-4)GlcNAc(b1-3)Gal(b1-4)GlcNAc(b1-3)Gal(b1-4)GlcNAc(b1-3)Gal(b1-4)GlcNAc(b1-2)Man(a1-3)[Gal(b1-4)GlcNAc(b1-3)Gal(b1-4)GlcNAc(b1-3)Gal(b1-4)GlcNAc(b1-3)Gal(b1-4)GlcNAc(b1-3)Gal(b1-4)GlcNAc(b1-3)Gal(b1-4)GlcNAc(b1-2)Man(a1-6)]Man(b1-4)GlcNAc(b1-4)GlcNAc
# How it was run: as §1
# [5] = target: Gal3S(b1-4)[Fuc(a1-3)]Glc6S
# How it was run: as §1
# [6] = target: Gal3S6S(b1-4)GlcNAc
# How it was run: as §1
# [7] = target: Gal6S(b1-4)GlcNAc6S
# How it was run: as §1
# [8] = target: GlcNAc(a1-4)Gal(b1-4)GlcNAc(b1-3)Gal(b1-4)GlcNAc
# How it was run: as §1
# [9] = target: GlcNAc(b1-2)Man(a1-3)[GlcNAc(b1-4)][GlcNAc(b1-2)Man(a1-6)]Man(b1-4)GlcNAc(b1-4)[Fuc(a1-6)]GlcNAc
# How it was run: as §1
# [10] = target: GlcNAc(b1-3)Gal(b1-4)GlcNAc(b1-3)Gal(b1-4)GlcNAc(b1-3)Gal(b1-4)GlcNAc(b1-3)Gal(b1-4)GlcNAc(b1-2)Man(a1-3)[GlcNAc(b1-3)Gal(b1-4)GlcNAc(b1-3)Gal(b1-4)GlcNAc(b1-3)Gal(b1-4)GlcNAc(b1-3)Gal(b1-4)GlcNAc(b1-2)Man(a1-6)]Man(b1-4)GlcNAc(b1-4)GlcNAc
# How it was run: as §1
# [11] = target: GlcNAc(b1-4)GlcNAc(b1-4)GlcNAc(b1-4)GlcNAc(b1-4)GlcNAc
# How it was run: as §1
# [12] = target: Kdn(a2-3)Gal(b1-3)GalNAc
# How it was run: as §1
# [13] = target: Neu5Ac(a2-3)Gal(b1-4)GlcNAc(b1-2)[Neu5Ac(a2-3)Gal(b1-4)GlcNAc(b1-4)]Man(a1-3)[GlcNAc(b1-4)][Neu5Ac(a2-3)Gal(b1-4)GlcNAc(b1-4)Man(a1-6)]Man(b1-4)GlcNAc(b1-4)GlcNAc
# How it was run: as §1
# [14] = target: Neu5Ac(a2-3)Gal(b1-4)GlcNAc(b1-3)Gal(b1-4)GlcNAc(b1-2)Man(a1-3)[Neu5Ac(a2-3)Gal(b1-4)GlcNAc(b1-3)Gal(b1-4)GlcNAc(b1-2)Man(a1-6)]Man(b1-4)GlcNAc(b1-4)GlcNAc
# How it was run: as §1
# [15] = target: Neu5Ac(a2-3)Gal(b1-4)GlcNAc(b1-6)[Neu5Ac(a2-3)Gal(b1-3)]GalNAc
# How it was run: as §1
# [16] = target: Neu5Ac(a2-3)Gal(b1-4)[Fuc(a1-3)]GlcNAc6S
# How it was run: as §1
# [17] = target: Neu5Ac(a2-3)[GalNAc(b1-4)]Gal(b1-4)GlcNAc
# How it was run: as §1
# [18] = target: Neu5Ac(a2-6)Gal(b1-4)GlcNAc(b1-2)Man(a1-6)[Man(a1-3)]Man(b1-4)GlcNAc(b1-4)GlcNAc
# How it was run: as §1
# [19] = target: Neu5Ac(a2-6)Gal(b1-4)GlcNAc(b1-3)GalNAc
# How it was run: as §1
# [20] = target: Neu5Ac(a2-6)Gal(b1-4)GlcNAc(b1-3)[Neu5Ac(a2-6)Gal(b1-4)GlcNAc(b1-6)]GalNAc
# How it was run: as §1
# [21] = target: Neu5Ac(a2-6)GalNAc(b1-4)GlcNAc6S
# How it was run: as §1
# [22] = target: Neu5Ac(a2-8)Neu5Ac(a2-3)Gal(b1-4)GlcNAc
# How it was run: as §1
# [23] = target: Neu5Ac(a2-8)Neu5Ac(a2-8)Neu5Ac
# How it was run: as §1
binder,measurement,setting,value
PX14367B-bvu-516-23-516 (Bacteroides vulgatus) (protein) LDTIPTTYVDAGSVFGKTGDAEKVLNGGWNYLMETFNSYANPGYGAMLRANDAMGSDVVLNSKYGFRTHNEFSAIYGKGGTNTLSWLLAYRVINDCNGVLDNIDAAEGTQADRNRIKGQALALRGFLYLHLASCYSFAIDKDPDAVCAPIYTQSTDETIAAEGKPASSVSEVYAQSINDLEEALELIPETYVRDAKHKIDNEVVLGILSRACLYARQWEKAKTYSDKLLAKDNYLMTESEYKAGFNSVDNKEWIWGHAQTNDQSNASYQFHYLDTTTKGSYYYSFNVDPYFRDLFEDGDYRKEMLFWATDPGADVESAAYVWMRNSKFRFRDIENQLGDIVLMRVAEIYLINAEAKAHLNDPDAINKLNDLKTARGAKTIHTNLSQQDLLETIWLERRKELWGEGFSLIDIIRNQQTVVRNAYPEGPIDYIYTDENGQTHTLKKKTQGHRFFNFPDKSAFCPNSKYYLYRITDSEELANKNLYKDHPKLSIYTK,glycan array binding signal (z-score),[1],0.011
same,glycan array binding signal (z-score),[2],7.91
same,glycan array binding signal (z-score),[3],0.812
same,glycan array binding signal (z-score),[4],7.87
same,glycan array binding signal (z-score),[5],2.87
same,glycan array binding signal (z-score),[6],-0.262
same,glycan array binding signal (z-score),[7],6.08
same,glycan array binding signal (z-score),[8],-0.2
same,glycan array binding signal (z-score),[9],-0.049
same,glycan array binding signal (z-score),[10],-0.276
same,glycan array binding signal (z-score),[11],-0.245
same,glycan array binding signal (z-score),[12],-0.198
same,glycan array binding signal (z-score),[13],-0.262
same,glycan array binding signal (z-score),[14],-0.164
same,glycan array binding signal (z-score),[15],-0.354
same,glycan array binding signal (z-score),[16],-0.354
same,glycan array binding signal (z-score),[17],-0.356
same,glycan array binding signal (z-score),[18],4.55
same,glycan array binding signal (z-score),[19],-0.386
same,glycan array binding signal (z-score),[20],0.372
same,glycan array binding signal (z-score),[21],-0.208
same,glycan array binding signal (z-score),[22],-0.353
same,glycan array binding signal (z-score),[23],-0.342
